Out of some 360,000 compounds screened, about 9,100 (2.5%) were called active. Inconclusive results (about 4%) are left out. The entries come from a sample that favours actives as a whole. A number with no mark means an inactive call. Rule as the data show it: active = max response below about -50%; inconclusive = no clear call, values can overlap the other calls; inactive = above that.
Target: D(3) dopamine receptor (Homo sapiens) (UniProt P35462)
Assay: qHTS of D3 Dopamine Receptor Antagonist: qHTS
Conditions: D3R cells, DiscoveRx beta-arrestin luminescence, antagonist mode; hits give low values
From the text: D3 DARs represent a very important target for the treatment of several neuropsychiatric disorders. Indeed, one of the most promising therapeutic applications for the D3 DAR is in the area of addiction and related disorders. […] These findings have been observed with a number of addictive substances including cocaine, amphetamine, nicotine, and alcohol. […] Antagonism of the D3 DAR may also be therapeutic in the treatment of schizophrenia or psychosis. […] Since the D3 DAR is expressed in areas of the CNS associated with the control of mood and emotion, it has been hypothesized that selective antagonism of the D3 DAR may be effective in treating psychosis without inducing the motor side effects typically seen with D2 DAR antagonists.
This part of the project aims to discover novel antagonist.
NIH Chemical Genomics Center [NCGC]
NIH Molecular Libraries Probe Centers Network [MLPCN]
Assay Submitter (PI): David Sibley, NINDS
Freshly passaged cells are plated in 1536 well white, solid bottom plates at a density of 1500 cells/well in 3microl of complete media. After an overnight incubation at 37 degrees C in 5% CO2, cells are loaded with 23nl of test compound from the compound library (as well as dopamine controls) using a 1536 pintool and incubated at 37 degrees C for 90 minutes. Two microliters of DiscoveRx reagent is then added to all cells, and they are incubated for an additional 30 - 60 minutes at room temperature. Following incubation, luminescence is measured on a ViewLux CCD-based luminometer reader using a 20 sec exposure time.
% is scaled to controls: 0 for no effect and ±100 for the full control effect.

Chain of D(3) dopamine receptor (Homo sapiens) (P35462 whole entry, looked up): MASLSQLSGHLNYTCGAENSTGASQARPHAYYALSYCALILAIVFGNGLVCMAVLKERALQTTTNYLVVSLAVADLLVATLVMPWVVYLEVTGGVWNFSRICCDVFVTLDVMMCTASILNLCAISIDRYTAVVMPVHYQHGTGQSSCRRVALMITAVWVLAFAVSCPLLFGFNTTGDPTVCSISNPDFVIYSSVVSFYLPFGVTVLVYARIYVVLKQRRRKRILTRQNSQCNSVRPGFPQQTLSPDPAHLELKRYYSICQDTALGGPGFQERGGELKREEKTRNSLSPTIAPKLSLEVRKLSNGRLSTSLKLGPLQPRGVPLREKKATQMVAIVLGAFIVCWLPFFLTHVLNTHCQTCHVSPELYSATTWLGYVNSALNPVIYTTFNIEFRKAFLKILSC

SMILES	max response, negative = inhibition
S=c1[nH]nc(-c2cccs2)n1/N=C/c1cn(-c2ccccc2)nc1-c1ccc(Cl)cc1	-16%
CCOc1ccccc1-c1nc(CN2CCC(C(=O)N3CCOCC3)CC2)c(C)o1	-15.7%
CCCCCNC(=O)C1C(=O)Nc2ccccc2C(=O)N1C(C)(C)C (stereo unspecified)	-19.2%
CC(=O)N1Cc2cc(C(=O)NCc3cccc(F)c3)nc(-c3cccc(C4=CCCCC4)c3)c2[C@H]1CCO	40.6%
O=C1C(Sc2cccc(F)c2)=C[C@@]2(O)CC[C@@H](O)[C@]1(Sc1cccc(F)c1)[C@H]2O	4.49%
Cn1c(C(=O)NCCCN2CCN(c3cccc(Cl)c3)CC2)cc2c(=O)n(C)c3ccccc3c21	-103% (active)
Cc1ccc([C@H]2C[C@H](O)[C@@H](n3cc(COC(=O)c4ccccc4)nn3)CN2CC2CCCCC2)cc1	1.62%
CCc1nc2ccc(C(=O)N(C)Cc3ccco3)cn2c1N(C)C(=O)Cc1ccccc1	3.24%
CSC1=NN(c2ccccc2)CN(c2ccccc2)N1C	-6.6%
CCC(C)CN1C(=O)CSCC1(C)C(=O)NCc1ccccc1 (stereo unspecified)	6.99%
O=C(CN1CCN(S(=O)(=O)c2ccc(F)cc2)CC1)Nc1ccccc1F	0%
O=C(NCc1ccc(F)cc1F)[C@@H]1CCCN1C(=O)[C@@H]1CCCN1C(=O)c1cccc(Cl)c1	-16.8%
CC(C)C[C@@H]1COc2cc(N3CCC[C@@H]3CO)ccc2S(=O)(=O)N1	18.9%
COc1ccc(-c2coc3c(C(=O)NC(C)C)cccc23)c(C)c1	71.6%
CCOC(=O)C1CCN(S(=O)(=O)c2cc(F)ccc2OC)CC1	2.14%
CCCn1c(N)c(C(=O)CSc2nnc(Cc3cccs3)n2C2CC2)c(=O)[nH]c1=O	31%
COC(=O)CN1C(=O)C(O)=C(C(C)=O)C1c1ccc([N+](=O)[O-])cc1 (stereo unspecified)	-23.2%
CCOC(=O)c1c(S(=O)(=O)Nc2cccc(Cl)c2)c(C)n(C)c1C	-8.27%
CC(C)C1C(=O)N(Cc2cn(CCC3OCCO3)nn2)CCS(=O)(=O)N1Cc1ccc(-c2ccccc2C(F)(F)F)cc1 (stereo unspecified)	-3.14%
COc1ccc(/C(C)=N\NC(=O)c2ccc(-c3ccccc3)cc2)c(F)c1	-25.6%
CC1CCCCN1S(=O)(=O)c1ccc(C(=O)Nc2nnc(-c3cccs3)o2)cc1 (stereo unspecified)	-63.3% (active)
O=C(CSc1nnc(-c2cccnc2)n1Cc1ccco1)c1ccc(Cl)c(Cl)c1	25.5%

SMILES	max response, negative = inhibition
O=C(Nc1nnc([C@H]2C[C@H](O)[C@@H](CO)O2)s1)c1cccc(Cl)c1	-110% (active)
CCOC(=O)c1ccc2[nH]c(C)c(CN3CCN(C)CC3)c(=O)c2c1	0%
COCOCCn1cc(CN2CCS(=O)(=O)N(Cc3ccc(-c4ccccc4)cc3)C(CC(C)C)C2=O)nn1 (stereo unspecified)	13%
CCc1nnc(NC(=O)c2ccco2)s1	-7.74%
COc1cccc(NC(=O)C2(C)CCN2C(=O)CCC2CCCC2)c1 (stereo unspecified)	1.34%
COc1ccc(S(=O)(=O)Nc2ccc3cn[nH]c3c2)cc1[N+](=O)[O-]	-18.8%
COc1ccc(NC(=O)CN2C(=O)NC(C)(c3ccccc3)C2=O)cn1 (stereo unspecified)	28.1%
O=C(C[C@H]1CC[C@H]2[C@@H](COC[C@H](O)CN2C(=O)c2ccccn2)O1)N1CCN(c2ccccc2)CC1	-25.4%
CN1CCN(/N=C2/C(=O)Nc3ccc([N+](=O)[O-])cc32)CC1	-3.16%
O=C(Cn1cc(-c2nnnn2-c2ccc(Cl)cc2)c(=O)c2ccccc21)c1ccccc1	36.4%
Cc1cc(=O)oc2cc(NC(=O)C(C)Oc3ccccc3)ccc12 (stereo unspecified)	18.8%
O=Cc1cn(CCOc2ccc(F)cc2)c2ccccc12	25%
COc1ccc(NC(=O)C2Cc3c(-c4ccc5c(c4)OCO5)ccnc3O2)cn1 (stereo unspecified)	-19.8%
COc1ccc(S(=O)(=O)N2CCOCC2)c(C)c1C	-69.1% (active)
CSc1ncnc2c1ncn2CCCNCC1CCCCC1	-105% (active)
CCCS(=O)(=O)NC(=O)C1(C)CCCN(C(=O)c2ccnc(Cl)c2)C1 (stereo unspecified)	-5.74%
O=C(CSc1ncn[nH]1)NCc1ccc2c(c1)OCO2	5.23%
CC(=O)c1c(C)[nH]c(C(=O)NCc2ccc(C)cc2)c1C	-6.75%
COc1ccc(/C=N/NC(=O)CNC(=O)c2ccc(S(=O)(=O)N3CCCC3)cc2)c(OC)c1	-0.269%
CCOC(=O)[C@]12CCCC=C1N(Cc1ccc(Cl)cc1Cl)C(=O)[C@H](CC(=O)N1CCCCC1)C2	-25.8%
CSc1ccc(CN2CCC2(C)C(=O)Nc2ccc(C)c(O)c2)cc1 (stereo unspecified)	51.8%
Cn1c(=O)c2cc(NC(=O)NCCc3cccs3)ccc2n1Cc1cccc(C(F)(F)F)c1	18.7%

SMILES	max response, negative = inhibition
CCCNC(=O)c1cc(C2CCCCN2S(=O)(=O)c2ccc(C#N)cc2)on1 (stereo unspecified)	15.7%
CN(CC#CCC(c1ccccc1)c1ccccc1)C(C)(C)C	-61.6% (active)
O=[N+]([O-])c1ccc(CN2CC(N3CC=CC3)CS2(=O)=O)cc1 (stereo unspecified)	9.3%
CC(OC(=O)c1ccc(NC(=O)CC#N)cc1)C(=O)Nc1ccc(S(=O)(=O)N2CCCC2)cc1 (stereo unspecified)	2.56%
O=C(c1cc(C(=O)N2CCN(c3ccc(F)cc3)CC2)cc([N+](=O)[O-])c1)N1CCN(c2ccc(F)cc2)CC1	-2.24%
COCCSc1nnc(NC(=O)CCS(=O)(=O)Cc2ccccc2)s1	0.795%
CCCCC(=O)N(C)c1c(CC)nc2c(OCc3ccc(Cl)cc3Cl)cccn12	-63.9% (active)
COc1ccccc1NC(=O)CCN1CCN(c2ccc(Cl)cc2)CC1	-52.9% (active)
CC1(Cc2ccccc2C#N)C(=O)Nc2ccc(-c3ccc4[nH]ccc4c3)cc21 (stereo unspecified)	-15.9%
CCc1nc2c(OCc3ccccc3)cccn2c1N(C)C(=O)c1ccco1	-0.512%
COc1ccc(S(=O)(=O)NC(C)C)cc1C(=O)NC1CCCCC1	11.4%
Cc1cc(=O)[nH]c(SCC(=O)Nc2ccc(Br)cc2)n1	-12.6%
CC(C)OC(=O)CC(=O)CC(O)c1cccc([N+](=O)[O-])c1 (stereo unspecified)	-17.6%
C[C@H](CO)N1C[C@H](C)[C@@H](CN(C)Cc2ccc3c(c2)OCO3)OCc2cnnn2CCCC1=O	9.24%
CC1(Oc2ccc(Cl)cc2)CCN(Cc2csc3ccccc23)C1 (stereo unspecified)	-85.5% (active)
Cc1cc(C)c(NC(=O)CN2CCCCCC2)c(C)c1	1.9%
CCN1CCCC1CNC(=O)c1ccc2c(c1)NC(=O)/C(=C\c1ccccc1F)S2 (stereo unspecified)	-21.4%
CC(C)CNC(=O)COC(=O)/C=C/c1ccccc1[N+](=O)[O-]	-8.96%
OC(c1ccccc1)c1nc(-c2cnc3ccccc3c2)cs1 (stereo unspecified)	4.32%
Fc1ccc(N2CCN(Cc3cnc(Oc4ccc(Br)cc4)s3)CC2)cc1	-67.9% (active)
Cc1ccc([N+](=O)[O-])cc1S(=O)(=O)N1CCCN(C)CC1	-7.78%
CC(C)NC(=O)C1(C)CCCCN1Cc1cccc(C(F)(F)F)c1 (stereo unspecified)	0%

SMILES	max response, negative = inhibition
CN1CCN(c2ccncc2S(=O)(=O)N2CCCC2)CC1	22.6%
O=C(O)c1ccccc1-c1cccc2nncn12	0%
CC(=O)c1ccc(-c2cnc3c(NC=O)cc(-c4cccc(NS(C)(=O)=O)c4)cn23)cc1	127%
C=CCN(CC=C)CCOc1ccccc1[N+](=O)[O-]	-52.4% (active)
CC(=O)N/C(=C/c1ccc(OC(F)F)cc1)C(=O)O	-58.1% (active)
Cc1cccc(N2C(=O)CC(SC(N)=Nc3ccccc3)C2=O)c1 (stereo unspecified)	-1.29%
O=C(CN1CCOc2ccccc21)N1CCC(Cc2ccccc2)CC1	0%
COCCNC(=O)c1cc2c(Br)ccc(Br)c2nc1N	-12.2%
COc1cc(C(=O)NC2CCN(Cc3ccccc3)CC2)cc(Cl)c1OC(C)C	-71.6% (active)
CCc1ccccc1NC(=O)CN1CCN(C(=O)c2cc(C3CC3)nn2-c2ccccc2)CC1	13.7%
Cc1ccc(NC(=O)c2ccc(CSc3ncnc4nc[nH]c34)cc2)c(C)c1	-9.41%
COc1ccc(C2OC(CCc3ccccc3)Cc3[nH]c(=S)[nH]c(=O)c32)cc1 (stereo unspecified)	0%
CCn1c(=O)cc(OCC(=O)NCCCN2CCN(c3cccc(Cl)c3)CC2)c2ccccc21	-69.4% (active)
Cc1cc(C(=O)NC2CC(C)(C)Cc3c2cnn3-c2ccccc2)n[nH]1 (stereo unspecified)	-0.849%
CCC(c1nc2ccccc2[nH]1)n1c(=O)c(-c2cccs2)nc2ccccc21 (stereo unspecified)	-19.2%
c1ccc2cc(OCCN3CCCC3)ccc2c1	-61.2% (active)
CCOc1ccccc1NC(=O)NC1CCCCCCC1	0.28%
C=C1C(=O)OC2C1CCC(C)=CCCC1(C)OC21 (stereo unspecified)	-90% (active)
CCSC1=C(C#N)C(=O)n2c1cc1c2CCCC1	-65.6% (active)
C[C@@H]1CN([C@@H](C)CO)C(=O)CCCn2nncc2CO[C@@H]1CN(C)S(=O)(=O)c1ccc(-c2ccccc2)cc1	-4.97%
